# Values joined by “and” are separate entries in the source; they are usually repeats but may differ in a detail not shown here. Identical values can stand only once. Like-named read-outs stand apart in the source and are kept apart here.
# What was measured:
# Details in all cases: n = 1
# NEK7 = tested on: NEK7
# NEK9 = tested on: NEK9
# NIK = tested on: T1, NIK
# T1 construct: gene MAP3K14
# NIM1 = tested on: T2, NIM1
# T2 construct: gene MGC42105
# NLK = tested on: NLK
# OSR1 = tested on: T3, OSR1
# T3 construct: gene OXSR1
# PAK1 = tested on: PAK1
# PAK2 = tested on: PAK2
# PAK3 = tested on: PAK3
# PAK4 = tested on: PAK4
# [1] = concentration: 1 μM, replicates: in singlicate
# [2] = concentration: 1 μM,replicates: in singlicate, 1 µM
# 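Further: KINOMEscan kinase panel screen.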
structure (smiles),measurement,setting,value
Cc1cccc(-c2nc(C)cc(Nc3ccncc3)n2)n1 [GSK257997],%Inh,NEK7; [1],0%
same,%Inh,NEK9; [1],46%
same,%Inh,NIK; [1],10%
same,%Inh,NIM1; [1],6%
same,%Inh,NLK; [1],30%
same,%Inh,OSR1; [1],10%
same,%Inh,PAK1; [1],44%
same,%Inh,PAK2; [1],41%
same,%Inh,PAK3; [1],32%
same,%Inh,PAK4; [1],23%
Cc1c(O)cccc1Nc1ccnc2ccc(C(F)(F)F)cc12.Cl [GW466413],%Inh,NEK7; [1],0%
same,%Inh,NEK9; [1],0%
same,%Inh,NIK; [1],22%
same,%Inh,NIM1; [1],17%
same,%Inh,NLK; [1],0%
same,%Inh,OSR1; [1],0%
same,%Inh,PAK1; [1],0%
same,%Inh,PAK2; [1],0%
same,%Inh,PAK3; [1],1%
same,%Inh,PAK4; [1],0%
Nc1ncnc2[nH]c(-c3ccccc3)nc12 [AH5015],%Inh,NEK7; [1],7%
same,%Inh,NEK9; [1],1%
same,%Inh,NIK; [1],50%
same,%Inh,NIM1; [1],21%
same,%Inh,NLK; [1],0%
same,%Inh,OSR1; [1],17%
same,%Inh,PAK1; [1],30%
same,%Inh,PAK2; [1],48%
same,%Inh,PAK3; [1],100%
same,%Inh,PAK4; [1],0%
Cc1ccccc1-n1cnc2c(N)ncnc21 [SKF-97510],%Inh,NEK7; [1],12%
same,%Inh,NEK9; [1],0%
same,%Inh,NIK; [1],0%
same,%Inh,NIM1; [1],0%
same,%Inh,NLK; [1],15%
same,%Inh,OSR1; [1],0%
same,%Inh,PAK1; [1],15%
same,%Inh,PAK2; [1],11%
same,%Inh,PAK3; [1],25%
same,%Inh,PAK4; [1],0%
COc1cccc(-c2cc(-c3c[nH]nc3-c3ccccn3)ccn2)c1 [GW680338],%Inh,NEK7; [1],0%
same,%Inh,NEK9; [1],1%
same,%Inh,NIK; [1],19%
same,%Inh,NIM1; [1],21%
same,%Inh,NLK; [1],6%
same,%Inh,OSR1; [1],0%
same,%Inh,PAK1; [1],0%
same,%Inh,PAK2; [1],0%
same,%Inh,PAK3; [1],9%
same,%Inh,PAK4; [1],9%
CS(=O)(=O)c1ccc(-c2c(-c3ncn[nH]3)sc(N3CCOCC3)c2C#N)cc1,%Inh,NEK7; [1],0%
same,%Inh,NEK9; [1],0%
same,%Inh,NIK; [1],0%
same,%Inh,NIM1; [1],21%
same,%Inh,NLK; [1],0%
same,%Inh,OSR1; [1],0%
same,%Inh,PAK1; [1],2%
same,%Inh,PAK2; [1],10%
same,%Inh,PAK3; [1],6%
same,%Inh,PAK4; [1],5%
Nc1nc(-c2nccs2)c(-c2ccnc3ccccc23)s1 [GW693542],%Inh,NEK7; [1],0%
same,%Inh,NEK9; [1],12%
same,%Inh,NIK; [1],0%
same,%Inh,NIM1; [1],5%
same,%Inh,NLK; [1],38%
same,%Inh,OSR1; [1],6%
same,%Inh,PAK1; [1],0%
same,%Inh,PAK2; [1],1%
same,%Inh,PAK3; [1],9%
same,%Inh,PAK4; [1],0%
CN1C(=O)C(Nc2ccc(Cl)c(C(=O)O)c2)=C(c2ccc(Cl)cc2)C1=O [SB-404290],%Inh,NEK7; [1],15%
same,%Inh,NEK9; [1],10%
same,%Inh,NIK; [1],0%
same,%Inh,NIM1; [1],9%
same,%Inh,NLK; [1],17%
same,%Inh,OSR1; [1],13%
same,%Inh,PAK1; [1],0%
same,%Inh,PAK2; [1],18%
same,%Inh,PAK3; [1],22%
same,%Inh,PAK4; [1],0%
CCCc1ccc(S(=O)(=O)NC2CCN(c3ccnc(Nc4ccc(F)cc4)n3)C2)cc1 (stereo not drawn) [GSK1379715],%Inh,NEK7; [1],0%
same,%Inh,NEK9; [1],0%
same,%Inh,NIK; [1],23%
same,%Inh,NIM1; [1],18%
same,%Inh,NLK; [1],0%
same,%Inh,OSR1; [1],17%
same,%Inh,PAK1; [1],0%
same,%Inh,PAK2; [1],2%
same,%Inh,PAK3; [1],3%
same,%Inh,PAK4; [1],0%
O=C(Nc1n[nH]c2nc(-c3nccs3)c(Br)cc12)C1CC1 [SB-742251],%Inh,NEK7; [1],0%
same,%Inh,NEK9; [1],0%
same,%Inh,NIK; [1],44%
same,%Inh,NIM1; [1],0%
same,%Inh,NLK; [1],0%
same,%Inh,OSR1; [1],7%
same,%Inh,PAK1; [1],2%
same,%Inh,PAK2; [1],16%
same,%Inh,PAK3; [1],20%
same,%Inh,PAK4; [1],0%
Fc1cccc(COc2nnc(-c3ccc4c(c3)CCO4)o2)c1,%Inh,NEK7; [1],19%
same,%Inh,NEK9; [1],3%
same,%Inh,NIK; [1],0%
same,%Inh,NIM1; [1],0%
same,%Inh,NLK; [1],6%
same,%Inh,OSR1; [1],0%
same,%Inh,PAK1; [1],27%
same,%Inh,PAK2; [1],55%
same,%Inh,PAK3; [1],16%
same,%Inh,PAK4; [1],15%
Cc1ccc(NC(=O)Nc2cccc(C(F)(F)F)c2)cc1 [GSK955403],%Inh,NEK7; 1 µM,0%
same,%Inh,NEK9; 1 µM,0%
same,%Inh,NIK; 1 µM,8%
same,%Inh,NIM1; 1 µM,0%
same,%Inh,NLK; 1 µM,15%
same,%Inh,OSR1; 1 µM,0%
same,%Inh,PAK1; 1 µM,24%
same,%Inh,PAK2; 1 µM,5%
same,%Inh,PAK3; 1 µM,0%
same,%Inh,PAK4; 1 µM,4%
COc1ccc(C2=C(Nc3cccc(C(=O)O)c3)C(=O)NC2=O)cc1 [SB-390765],%Inh,NEK7; [1],28%
same,%Inh,NEK9; [1],2%
same,%Inh,NIK; [1],10%
same,%Inh,NIM1; [1],45%
same,%Inh,NLK; [1],1%
same,%Inh,OSR1; [1],22%
same,%Inh,PAK1; [1],0%
same,%Inh,PAK2; [1],27%
same,%Inh,PAK3; [1],0%
same,%Inh,PAK4; [1],0%
CSc1nn2c(=O)cc(N3CCOCC3)nc2n1Cc1cccc(C(F)(F)F)c1C [GSK2363608],%Inh,NEK7; [2],3% and 0%
same,%Inh,NEK9; [2],22% and 2%
same,%Inh,NIK; [2],0% and 6%
same,%Inh,NIM1; [2],2% and 12%
same,%Inh,NLK; [2],2% and 37%
same,%Inh,OSR1; [2],15% and 7%
same,%Inh,PAK1; [2],0% and 38%
same,%Inh,PAK2; [2],0% and 37%
same,%Inh,PAK3; [2],8% and 0%
same,%Inh,PAK4; [1],0%
CCn1c(-c2cccnc2O)nc2cnccc21 [SB-736715],%Inh,NEK7; [1],0%
same,%Inh,NEK9; [1],0%
same,%Inh,NIK; [1],27%
same,%Inh,NIM1; [1],0%
same,%Inh,NLK; [1],0%
same,%Inh,OSR1; [1],0%
same,%Inh,PAK1; [1],0%
same,%Inh,PAK2; [1],0%
same,%Inh,PAK3; [1],0%
same,%Inh,PAK4; [1],32%
Fc1cc(Cl)ccc1Nc1ccnc2cc(I)ccc12 [GW551191],%Inh,NEK7; [1],0%
same,%Inh,NEK9; [1],5%
same,%Inh,NIK; [1],7%
same,%Inh,NIM1; [1],19%
same,%Inh,NLK; [1],59%
same,%Inh,OSR1; [1],6%
same,%Inh,PAK1; [1],18%
same,%Inh,PAK2; [1],9%
same,%Inh,PAK3; [1],14%
same,%Inh,PAK4; [1],0%
Cl.O=C(Nc1cccc(-c2nn3ncccc3c2-c2ccnc(Nc3cccnc3)n2)c1)c1c(F)cccc1F [GSK312879],%Inh,NEK7; [1],7%
same,%Inh,NEK9; [1],0%
same,%Inh,NIK; [1],24%
same,%Inh,NIM1; [1],11%
same,%Inh,NLK; [1],15%
same,%Inh,OSR1; [1],23%
same,%Inh,PAK1; [1],15%
same,%Inh,PAK2; [1],19%
same,%Inh,PAK3; [1],9%
same,%Inh,PAK4; [1],0%
Cc1cccc(-c2nc(Nc3cccc(C(N)=O)c3)c3ccccc3n2)n1 [GW876019],%Inh,NEK7; [1],0%
same,%Inh,NEK9; [1],15%
same,%Inh,NIK; [1],0%
same,%Inh,NIM1; [1],0%
same,%Inh,NLK; [1],0%
same,%Inh,OSR1; [1],0%
same,%Inh,PAK1; [1],16%
same,%Inh,PAK2; [1],21%
same,%Inh,PAK3; [1],49%
same,%Inh,PAK4; [1],17%
